Screens from PubChem.
NSD2 inh: NSD2 (human) methyltransferase inhibition. O96028. NSD2 peptide methylation, AlphaScreen, 120 min. inhibition, % at 12.5 µM. 310,000 compounds, 0.54% hits; in the data active means inhibition above about 50%
RAD52 anneal inh: blocks human RAD52 DNA annealing. P43351. recombinant RAD52 DNA annealing, FRET fluorescence. inhibition, % at 18.7 µM. 360,000 compounds, 0.46% hits. AID 651710;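 active means every replicate showing at least 50% inhibition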
AF4-AF9 inh: blocks AF4 peptide binding to human AF9; P42568; AlphaScreen, biotin-AF4 peptide binding to FLAG-AF9; inhibition, % at 10 µM; 350,000 compounds, 0.47% hits;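 active means every replicate reaching a set inhibition limit, whatever the replicate mean, cut at about 25% in these data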
CASP6 VEID inh: blocks human caspase-6 cleavage activity; inhibition, % at 12.5 µM; purified caspase-6, Z-VEID-R110 cleavage fluorescence; 350,000 compounds, 0.53% hits; P55212;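 active means mean inhibition across replicates at least about 35%, with every replicate also reaching that limit, limit read from the data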
Ecoli rRNA inh: selective bacterial rRNA inhibition in E. coli; GFP signal change (wild-type ribosome), % (concentration not given with the values); 350,000 compounds, 1.6% hits; E. coli WT GFP vs humanized-ribosome RFP mutants, fluorescence, 24 h; hits give low values; DMSO median 0, no signal -100;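 active means significant combined selectivity score with lowered wild-type GFP, culture density cut under 30%, mutant RFP and density less affected; inactive means any of these conditions unmet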
Each line names hits and unclear results; the compound was inactive in the other large screens; ! = not confirmed by another sample. In the library only some 2.5% were active in any assay of this set; here they are far more common.

Cc1nc2c(n1O)CCC/C2=N\O	none (no result: RAD52 anneal inh, AF4-AF9 inh, CASP6 VEID inh, Ecoli rRNA inh)
CN(C)S(=O)(=O)c1cccc(NS(=O)(=O)c2ccc(Cl)s2)c1	none
O=C(Nc1cccc(Cl)c1)Nc1cccc(Cl)c1	none (no result: RAD52 anneal inh, AF4-AF9 inh, CASP6 VEID inh, Ecoli rRNA inh)
CC(C)c1c(C(=O)N/N=C/c2cccs2)nnn1-c1nonc1N	none
COCCCNC(=O)c1cccn2c(=O)c3cc4ccccc4cc3nc12	NSD2 inh 85 (no result: AF4-AF9 inh)
S=C(NCc1ccco1)N/N=C/c1ccc(Cl)cc1	Ecoli rRNA inh -38.7
C[C@@H](NC(=O)C[C@@H]1C[C@@H]2c3cc(NS(C)(=O)=O)ccc3O[C@@H]2[C@@H](CO)O1)c1ccccc1	none (no result: NSD2 inh)
COc1ccc(CN(C)C[C@H]2OCCCC[C@@H](C)Oc3ccc(NC(=O)Nc4ccc(C(F)(F)F)cc4)cc3C(=O)N([C@@H](C)CO)C[C@@H]2C)cc1	RAD52 anneal inh 50 (no result: NSD2 inh)
N#Cc1ccc(NC(=S)/N=C(\N)c2ccccc2)cc1	none (no result: NSD2 inh)
Cc1noc(C)c1S(=O)(=O)Nc1ccc2c(c1)C(=O)N([C@H](C)CO)C[C@H](C)[C@H](CN(C)Cc1ccc(Cl)c(Cl)c1)OCCCC[C@@H](C)O2	none (no result: NSD2 inh)
CCOCCCNC(=S)N1CCN(CC)CC1	none
O=S(=O)(Nc1ccn(-c2ccccc2)n1)c1ccc(Br)cc1	Ecoli rRNA inh -45.9
C=CCOc1ccc(Br)cc1/C=C1\NC(=S)N(C(C)=O)C1=O	Ecoli rRNA inh -32
O=C(NNC(=O)C12CC3CC(CC(C3)C1)C2)c1ccccn1	Ecoli rRNA inh -43.3
C=CCNC(=O)CSc1nc2cc(C(=O)OCC)ccc2n1CC	Ecoli rRNA inh -43
O=C(CN1C(=O)S/C(=C/c2cccn2-c2ccc(O)cc2)C1=O)N1CCCC1	none
COc1ccc(C(=O)NNC(=S)NC(=O)c2cccc([N+](=O)[O-])c2)cc1	Ecoli rRNA inh -26
COc1c(Br)cc([N+](=O)[O-])c(OC)c1C(=O)NC(=O)Nc1cc(Cl)cc(Cl)c1	none (no result: Ecoli rRNA inh)
C[C@H]1CN([C@@H](C)CO)C(=O)c2cc(NS(=O)(=O)c3ccccc3)ccc2O[C@@H]1CN(C)C(=O)Nc1ccc(F)cc1	none (no result: NSD2 inh)
O=C(O)CN1C(=O)/C(=C\c2cc([N+](=O)[O-])ccc2OCc2ccccc2Cl)SC1=S	CASP6 VEID inh 36 (no result: NSD2 inh)
C[C@H](CO)N1C[C@H](C)[C@@H](CN(C)S(=O)(=O)c2ccc(F)cc2)Oc2cc(Br)ccc2S1(=O)=O	Ecoli rRNA inh -25.1! (no result: NSD2 inh)
C[C@H](CO)N1C[C@H](C)[C@@H](CN(C)C(=O)Nc2ccccc2)Oc2ccc(NS(=O)(=O)c3ccc(Cl)cc3)cc2C1=O	none (no result: NSD2 inh)
C[C@H]1CCCCO[C@@H](CN(C)C(=O)c2ccccc2)[C@@H](C)CN([C@@H](C)CO)C(=O)c2cc(NS(=O)(=O)c3cn(C)cn3)ccc2O1	none (no result: NSD2 inh)
NNC(=O)c1c[nH]c2ccc(OCc3ccccc3)cc12	Ecoli rRNA inh -27.5
CC1=C(C#N)c2nc(N)c(C#N)c(C)c2/C1=C\c1ccccc1	none (no result: RAD52 anneal inh, AF4-AF9 inh, CASP6 VEID inh, Ecoli rRNA inh)
C[C@@H]1CCCCO[C@H](CN(C)S(=O)(=O)c2cccs2)[C@@H](C)CN([C@H](C)CO)C(=O)c2cc(NS(=O)(=O)c3cccs3)ccc2O1	none (no result: NSD2 inh)
Cc1cccc(C)c1-n1cccc1/C=C1/C(=N)N2C(=NC1=O)SN=C2S(C)(=O)=O	none (no result: NSD2 inh)
COc1ccc2c(=O)c(C(=O)NCCc3ccccc3)c[nH]c2c1	Ecoli rRNA inh -27.2
COc1ccc(/C=C(\NC(=O)c2ccc([N+](=O)[O-])cc2)C(=O)NCCCN2CCOCC2)cc1	Ecoli rRNA inh -14
O=C(c1cccnc1)N1CC(=O)N2[C@H](C1)[C@H](c1ccc(/C=C/c3ccccc3)cc1)[C@@H]2CO	AF4-AF9 inh 36.8 (no result: NSD2 inh)
COC(=O)c1sc(-c2ccccc2)cc1NC(=O)C1CC1	Ecoli rRNA inh -26.7
CCCCn1c(NCc2ccc(N(C)C)cc2)nc2ccccc21	AF4-AF9 inh 29
COc1ccccc1N1CCN(Cc2cc(Br)c(O)c3ncccc23)CC1	AF4-AF9 inh 26.8 (no result: NSD2 inh)
CC=Cc1ccc2n(c1=O)C[C@@H]1[C@@H](CO)[C@H](C(=O)NCc3ccc(F)cc3)N(Cc3cncnc3)[C@H]21 (mixture of isomers)	none (no result: NSD2 inh)
FC(F)(F)c1ccc(Cl)c(-n2c(-c3cc(-c4ccco4)[nH]n3)n[nH]c2=S)c1	CASP6 VEID inh 69.1 (no result: AF4-AF9 inh)
CCOC(=O)C1=CCN(S(=O)(=O)c2cccc(Cl)c2)C1c1cccc(Cl)c1 (centres undefined)	none (no result: NSD2 inh)
CC(Nc1ncnc2ccccc12)c1ccccc1 (centres undefined)	Ecoli rRNA inh -30
FC(F)(F)c1ccc(Cl)c(-n2c(-c3ccco3)n[nH]c2=S)c1	none
CCCc1cn(CC[C@H]2CC[C@@H](NS(=O)(=O)c3ccc(-c4ccccc4)cc3)[C@@H](CO)O2)nn1	none (no result: NSD2 inh)
C/C(=N\NC(=O)c1cccc(F)c1)c1ccc(NC(=O)Cc2ccccc2)cc1	none
COc1ccc2c3c(n(C)c2c1)[C@@H](CO)N(C(=O)NC1CCCCC1)CC31CN(C)C1	none (no result: NSD2 inh)
CCS(=O)(=O)c1ncc(Cl)c(C(=O)Nc2ccc(S(=O)(=O)N(C)c3ccccc3)cc2)n1	Ecoli rRNA inh -36.3
CCc1nc(N2[C@@H](C#N)[C@@H](c3ccccc3-c3ccccc3C)[C@@H]2CO)sc1C	none (no result: NSD2 inh)
Cc1ccc(S(=O)(=O)CC(=O)c2cc(C)c(O)c(C)c2)cc1	Ecoli rRNA inh -24
Nc1nc(NCc2ccco2)nc(N2CCN(Cc3ccccc3)CC2)c1[N+](=O)[O-]	Ecoli rRNA inh -24
Cc1c(O)ccc2c(CN(C)Cc3ccccc3)cc(=O)oc12	Ecoli rRNA inh -25
CCNC(=O)Nc1cc(OC)c(OC)cc1C(=O)O	none
S=c1[nH]nc(-c2ccccc2Cl)n1/N=C/C=C/c1ccco1	AF4-AF9 inh 47.3
Cc1ccc(NC(=S)NC2CCSc3ccccc32)cc1 (centres undefined)	Ecoli rRNA inh -44
C[C@@H]1CN([C@@H](C)CO)C(=O)c2cc(NC(=O)Cn3cnnn3)ccc2O[C@@H]1CN(C)S(=O)(=O)c1ccc(Cl)cc1	none (no result: NSD2 inh)
Cc1ccc(C)c(NC(=O)CSc2c(C)n[nH]c2C)c1	Ecoli rRNA inh -55
CN(C)C1=NCC(CSC(=N)N)S1 (centres undefined)	Ecoli rRNA inh -36.8
COc1ccccc1S(=O)(=O)N(C)C[C@H]1Oc2cc(Br)ccc2S(=O)(=O)N([C@@H](C)CO)C[C@H]1C	none (no result: NSD2 inh)
O=C1/C(=C\c2cccc(O)c2O)SC(=S)N1Cc1ccccc1	NSD2 inh 52
C=CCn1c(Sc2ncc([N+](=O)[O-])s2)n[nH]c1=O	Ecoli rRNA inh -28
CCOc1cc2c(cc1OCC)C(c1ccc(F)cc1)NCC2 (centres undefined)	none (no result: AF4-AF9 inh)
C[C@H]1CN([C@@H](C)CO)S(=O)(=O)c2ccc(C#Cc3cccc(F)c3)cc2O[C@H]1CN(C)S(=O)(=O)c1ccccc1F	none (no result: NSD2 inh)
C[C@H]1CCCCO[C@H](CN(C)Cc2ccccc2)[C@@H](C)CN([C@@H](C)CO)C(=O)c2cc(NS(=O)(=O)c3ccc(Cl)cc3)ccc2O1	none (no result: NSD2 inh)
Cc1ccn2cc(-c3cccc(S(=O)(=O)N4CCCC4)c3)nc2c1	Ecoli rRNA inh -25
O=C(O)Cc1ccc(N=Nc2c(O)c(C(=O)O)cc3ccccc23)cc1	CASP6 VEID inh 40.3
CCOC(=O)N1CCN(C2=C(NS(=O)(=O)c3ccc(NC(C)=O)cc3)C(=O)c3ccccc3C2=O)CC1	none
Cc1c(Cc2ccccc2)c(=O)oc2c(C)c(OC(C)C(=O)NCC3CCC(C(=O)O)CC3)ccc12 (centres undefined)	Ecoli rRNA inh -21 (no result: NSD2 inh)
c1ccc(SCc2cn(C[C@H]3CC[C@@H]([C@@H]4CC[C@H](Cn5cc(CSc6ccccc6)nn5)O4)O3)nn2)cc1	none (no result: NSD2 inh)
CCOc1cc2c(cc1OC)C(c1cccc([N+](=O)[O-])c1)NCC2 (centres undefined)	CASP6 VEID inh 42
O=c1ccc(-c2ccc([N+](=O)[O-])cc2)nn1-c1ccccc1	none
CCCCCOc1ccc(C(=O)NCCC(=O)NCCCC(=O)OCC)cc1	Ecoli rRNA inh -25.1
